Inconclusive results are not listed. Activity calls are given as the source filed them. The call rests on the fitted dose curve; in most records, active means well fitted curve in the direction sought with a large enough effect; inconclusive means small, poorly fitted or top-dose-only effect, or another doubt; inactive means no such curve, though single readings can be large; an effect the other way counts as inactive or inconclusive.
Key:
WaGa = test: qHTS assay to identify novel small-molecules to repurpose for Merkel cell carcinoma treatment (AID 1296009); settings: MCC and control cell lines, CellTiter-Glo viability, 72 h; series mostly up to 46 µM; further: nearly all actives have a fitted effect of over 60% in size
Summary of the method: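 Cells exposed to NPC (8-point) and MIPE (11-point) compound dilutions for 72 hr at 37 degree celsius; viability read by CellTiter-Glo luminescence, normalized to no-cell and DMSO in-plate controls.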

C33A = test: Primary qHTS to identify gynecologic anti-cancer compounds using libraries of approved drugs and bioactive compounds (AID 1345084); settings: Gynecologic cancer cell panel viability, ATPlite luminescence, 48 h; series mostly up to 57.5 µM; further: nearly all actives have a fitted effect of over 55% in size
Summary of the method: (§1)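 Five-point cytotoxicity, 48 h drug exposure at 37 C, 5% CO2, on cells seeded 16 h beforehand. ATP content read by ATPlite luminescence.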

CASKI = test: as above; settings: Gynecologic cancer cell panel viability, ATPlite luminescence, 48 h; series mostly up to 57.5 µM
Summary of the method: as §1

Es-2 = test: as above; settings: Gynecologic cancer cell panel viability, ATPlite luminescence, 48 h; series mostly up to 57.5 µM
Summary of the method: as §1

HeLa = test: as above; settings: Gynecologic cancer cell panel viability, ATPlite luminescence, 48 h; series mostly up to 57.5 µM
Summary of the method: as §1

JEG-3 = test: as above; settings: Gynecologic cancer cell panel viability, ATPlite luminescence, 48 h; series mostly up to 57.5 µM
Summary of the method: as §1

OV90 = test: as above; settings: Gynecologic cancer cell panel viability, ATPlite luminescence, 48 h; series mostly up to 57.5 µM
Summary of the method: as §1

PA-1 = test: as above; settings: Gynecologic cancer cell panel viability, ATPlite luminescence, 48 h; series mostly up to 57.5 µM
Summary of the method: as §1

CAOV3 = test: as above; settings: Gynecologic cancer cell panel viability, ATPlite luminescence, 48 h; series mostly up to 57.5 µM
Summary of the method: as §1

Hek293T = test: as above; settings: Gynecologic cancer cell panel viability, ATPlite luminescence, 48 h, control line for the selectivity index; series mostly up to 57.5 µM
Summary of the method: as §1

Measured: Potency

CCOCCOC(C)=O
not listed: PA-1 | CAOV3 | Hek293T
inactive: all other assays above

O=C(O)C(Cl)Cl
not listed: CAOV3 | Hek293T
inactive: all other assays above

O=C(O)c1cc(Oc2ccc(C(F)(F)F)cc2Cl)ccc1[N+](=O)[O-]
not listed: JEG-3 | Hek293T
inactive: all other assays above

CS(=O)(=O)c1ccc(C(=O)C2C(=O)CCCC2=O)c([N+](=O)[O-])c1
not listed: CAOV3
inactive: all other assays above

O=C1C(I)=CC(=C(c2cc(I)c(O)c(I)c2)c2ccccc2C(=O)O)C=C1I
not listed: CAOV3
inactive: all other assays above

O=C(O)COc1nc(Cl)c(Cl)cc1Cl
not listed: CAOV3
inactive: all other assays above

CC(C)N(CCNC(=O)CN1CCCC1=O)C(C)C
not listed: CAOV3
inactive: all other assays above

COCCOCCO
not listed: OV90 | CAOV3
inactive: all other assays above

CCCCC(CC)COC(=O)c1ccccc1C(=O)OCC(CC)CCCC (stereo unspecified)
not listed: OV90 | CAOV3
inactive: all other assays above

Nc1c(Cl)c(Cl)c(Cl)c(Cl)c1Cl
inactive: all assays above

CCC(=O)O[C@@H]1C=C2CCC3C(CCC4(C)C3CC[C@@H]4OC(=O)CC)C2CC1 (stereo partly specified)
not listed: OV90
inactive: all other assays above

CC[N+]1(CCOC(=O)C(O)(c2ccccc2)c2ccccc2)CCCCC1
inactive: all assays above

Fc1cc(Br)ccc1CBr
not listed: CAOV3
inactive: all other assays above

O=C(N[C@H]1CN2CCC1CC2)c1ccc(Cl)cc1
not listed: CAOV3
inactive: all other assays above

CC(C)NCC(O)c1ccc([N+](=O)[O-])cc1 (stereo unspecified)
inactive: all assays above

O=S(=O)(O)C(F)(F)C(F)(F)C(F)(F)C(F)(F)F
not listed: CAOV3
inactive: all other assays above
